LGR2 inh: blocks bursicon-induced cAMP signaling via Drosophila LGR2; HEK293 LGR2, CRE-luciferase, bursicon-stimulated, 4 h; inhibition, % at 9.99 µM; hit rate 0.35% among 380,000; AID 720647;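 active = drop in luminescence signal, shown as inhibition above about 50% in the replicate tests, limit read from the data, passing the limit was not always enough; inconclusive = probably only some replicates passing the limit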;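 also: agonist challenge used bursicon conditioned medium at about half maximal strength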
TWEAK-Fn14 inh: inhibitors of TWEAK-Fn14 interaction signaling; TWEAK-stimulated Fn14 reporter cells, luciferase luminescence, 8 h; inhibition, % at 10 µM; hit rate 2% among 360,000; AID 1159606; in the data active = inhibition above about 50%
EWS-Fli inh: inhibitors of EWS/Fli oncoprotein transcriptional activity; A673 NR0B1-luciferase reporter, viability-normalised; inhibition, % at 12.6 µM; hit rate 0.67% among 350,000; AID 651661;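 active = mean inhibition of at least 50% after viability correction, with every replicate also passing that limit; inconclusive = mean reaches 50% but only one of two replicates passes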;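 also: firefly luciferase signal divided by Alamar Blue viability fluorescence both relative to DMSO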
LMP1 NFkB inh: reduces LMP1-driven NF-kappaB luciferase signal; AID 504558; inhibition, % at 12.5 µM; LMP1-induced NF-kappaB luciferase reporter cells, luminescence; hit rate 0.69% among 350,000; in the data active = inhibition above about 41%; inconclusive = no clear call, values can overlap the other calls;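 also: 0% = neutral control wells and 100% = reference inhibitor control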
TROY signal inh: TROY signaling inhibition. Q293 LMP1-TROYcd NF-kB luciferase reporter, 4 h. hit rate 0.98% among 360,000. AID 1347056. inhibition, % at 10 µM;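 active = compounds whose plate-normalised and pattern-corrected inhibition of the luciferase reporter signal at the single screening dose is 50% or more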
* marks the source's active call; other numbers are inactive results. Sampled rows, rich in hits. Any-hit rate of the full collection: about 2.6%.

Cn1c(O)c(N=NC(=S)Nc2ccccc2F)c2cc(S(=O)(=O)N3CCOCC3)ccc21 was read as LGR2 inh -3, TWEAK-Fn14 inh 45, EWS-Fli inh 27, LMP1 NFkB inh 39 and TROY signal inh 36.
Cc1cc(O)cc(O)c1-c1onc(C(F)(F)F)c1-c1cscn1 was read as TWEAK-Fn14 inh 52* and LMP1 NFkB inh 6.
For Cc1ccc2sc(-c3ccc(NC(=O)/C=C\C(=O)O)cc3)nc2c1 the results were LGR2 inh inconclusive, TWEAK-Fn14 inh 55*, EWS-Fli inh 36, LMP1 NFkB inh -9 and TROY signal inh 48.
Screening Cc1csc(NC(=O)CSc2nnc(-c3ccco3)n2C)n1 returned TWEAK-Fn14 inh 86*, LMP1 NFkB inh -3 and TROY signal inh 81*.
O=C(Nc1ccccc1)C1=C[C@@H](c2ccccc2)C[C@@H](OCc2ccc(CO)cc2)O1 was read as LGR2 inh -95, TWEAK-Fn14 inh -86, EWS-Fli inh -37, LMP1 NFkB inh -14 and TROY signal inh -48.
Screening C=CCn1c(SCc2ccc(C(=O)O)cc2)nc2sc(C)c(C)c2c1=O returned LGR2 inh -9, TWEAK-Fn14 inh -2, EWS-Fli inh -7, LMP1 NFkB inh -6 and TROY signal inh 39.
COc1cc(C(=O)NC(=S)Nc2csc(-c3ccc(F)cc3)n2)cc(OC)c1OC was read as LGR2 inh 10, TWEAK-Fn14 inh 10, EWS-Fli inh 8, LMP1 NFkB inh -2 and TROY signal inh 56*.
Screening CCc1cc(C(=O)N(CCCOC)c2c(N)n(Cc3ccccc3)c(=O)[nH]c2=O)sc1C returned LGR2 inh 18, TWEAK-Fn14 inh 2, EWS-Fli inh 3, LMP1 NFkB inh 4 and TROY signal inh 71*.
Screening O=C(Cn1[nH]c(=O)c2ccccc2c1=O)Nc1cccc(S(=O)(=O)N2CCCCCC2)c1 returned LGR2 inh 15, TWEAK-Fn14 inh 51*, EWS-Fli inh -7, LMP1 NFkB inh 7 and TROY signal inh 25.
CCC(=O)NC(c1cccs1)c1ccc2cccnc2c1O (configuration not stated) was read as LGR2 inh 11, TWEAK-Fn14 inh 3, EWS-Fli inh 16, LMP1 NFkB inh 74* and TROY signal inh 11.
Cn1nc(-c2ccccc2)cc1NC(=O)c1ccccc1 was read as LGR2 inh -22, TWEAK-Fn14 inh -2, EWS-Fli inh -8, LMP1 NFkB inh -7 and TROY signal inh -56.
Screening Cc1ccc(S(=O)(=O)N(C)C[C@H]2OCCCC[C@@H](C)Oc3ccc(NC(=O)Nc4ccc5c(c4)OCO5)cc3C(=O)N([C@H](C)CO)C[C@@H]2C)cc1 returned LGR2 inh 5 and EWS-Fli inh -23.
`COc1ccccc1-c1cn(CC[C@@H]2CC[C@@H](NC(=O)C3CCC3)[C@@H](CO)O2)nn1` gave LGR2 inh 7 and EWS-Fli inh -1.
C[C@H](NC(=O)C[C@@H]1CC[C@H]2[C@@H](COC[C@H](O)CN2C(=O)Nc2cccc(Cl)c2)O1)c1ccccc1 was read as LGR2 inh -20 and EWS-Fli inh -8.
C=CCC[C@@H](Cc1ccc(F)cc1)C(=O)OC[C@@H](Cc1c[nH]c2ccccc12)NC(=O)[C@@H](CC=C)CC(=O)NCCO was read as LGR2 inh 44, TWEAK-Fn14 inh 29, EWS-Fli inh 11, LMP1 NFkB inh -3 and TROY signal inh 14.
For CCN(Cc1ccc2c(c1)OCCO2)C(=O)CSc1nc(C)nc2sc(C)c(C)c12 the results were LGR2 inh 10, TWEAK-Fn14 inh 11, EWS-Fli inh 5, LMP1 NFkB inh 7 and TROY signal inh 58*.
Screening Cc1ccccc1/C=C/C12NC(=O)CN1c1ccccc1C2(C)C (configuration not stated) returned LGR2 inh -15, TWEAK-Fn14 inh 56*, EWS-Fli inh -29, LMP1 NFkB inh -6 and TROY signal inh 29.
`O=C1c2ccccc2C(=O)N1CCCCCCc1ccccc1` gave LGR2 inh 5, TWEAK-Fn14 inh -5, EWS-Fli inh -8, LMP1 NFkB inh -1 and TROY signal inh -30.
CC(=O)OCC1OC(n2ccc3ccccc32)C(OC(C)=O)C(OC(C)=O)C1OC(C)=O (configuration not stated) was read as TWEAK-Fn14 inh -2, LMP1 NFkB inh -1 and TROY signal inh 4.
Screening Cc1ccc(CSc2nnc(SCC(=O)N/N=C/c3c[nH]c4ccccc34)s2)cc1 returned LGR2 inh -38, TWEAK-Fn14 inh -4, EWS-Fli inh 21, LMP1 NFkB inh 10 and TROY signal inh 1.
`CC(OC(=O)c1ccc(O)cc1)C(=O)Nc1nc(-c2ccccc2)cs1` (configuration not stated) gave LGR2 inh -2, TWEAK-Fn14 inh 55*, EWS-Fli inh -25, LMP1 NFkB inh -10 and TROY signal inh 42.
For C[C@@H]1CCCCO[C@@H](CN(C)C(=O)CCCN(C)C)[C@@H](C)CN([C@@H](C)CO)C(=O)c2cc(NS(=O)(=O)c3ccc(F)cc3)ccc2O1 the results were LGR2 inh 0 and EWS-Fli inh -3.
Screening O[C@H]1C[C@H](c2ccc(Cl)cc2)N(Cc2cccs2)C[C@@H]1n1cc(-c2ccc(F)cc2)nn1 returned LGR2 inh 0, TWEAK-Fn14 inh 6, EWS-Fli inh 15, LMP1 NFkB inh 2 and TROY signal inh -6.
`COc1cc(OC)c(OC)cc1CNCCNC(=O)c1ccco1` gave LGR2 inh 6, TWEAK-Fn14 inh 96*, EWS-Fli inh -1, LMP1 NFkB inh -3 and TROY signal inh 5.
For O=c1oc(-c2ccccc2)cc(Cl)c1Cl the results were LGR2 inh -6, TWEAK-Fn14 inh 31, EWS-Fli inh 59*, LMP1 NFkB inh 8 and TROY signal inh 31.
For CS(=O)(=O)N1CCc2cc(-c3csc(NC(=O)C(c4ccccc4)c4ccccc4)n3)ccc21 the results were LGR2 inh 0, TWEAK-Fn14 inh 2, LMP1 NFkB inh -6 and TROY signal inh 3.
COc1ccc(C)cc1NC(=O)N1CCCc2ccccc21 was read as LGR2 inh -26, TWEAK-Fn14 inh 55*, EWS-Fli inh 8, LMP1 NFkB inh -4 and TROY signal inh 70*.
Screening CCN(CC)c1ccc(C(NC(=O)C(C)C)c2ccc3cccnc3c2O)cc1 (configuration not stated) returned TWEAK-Fn14 inh -9, EWS-Fli inh 45, LMP1 NFkB inh 72* and TROY signal inh 6.
Screening CCCC(=O)NC(c1ccc(Cl)cc1)c1ccc2cccnc2c1O (configuration not stated) returned LGR2 inh 31, TWEAK-Fn14 inh 1, EWS-Fli inh 46, LMP1 NFkB inh inconclusive and TROY signal inh 17.
`COc1ccc(C(=O)/C(=C\c2ccco2)N2C=CC=CC2=C(C#N)C#N)cc1` gave TWEAK-Fn14 inh 11, LMP1 NFkB inh 10 and TROY signal inh -9.
O=C(NCCc1ccccn1)c1ccc(OC2CCN(CCc3ccccc3)CC2)cc1 was read as LGR2 inh -60, TWEAK-Fn14 inh 24, LMP1 NFkB inh -2 and TROY signal inh 9.
O=S(=O)(Nc1nc2ccccc2nc1Nc1ccc2c(c1)OCO2)c1ccc(F)cc1 was read as LGR2 inh 42, TWEAK-Fn14 inh 61*, LMP1 NFkB inh 10 and TROY signal inh 58*.
For COc1cccc(NC(=O)N2CC(=O)N3[C@H](C2)[C@H](c2ccc(C4=CCCC4)cc2)[C@@H]3CO)c1 the results were LGR2 inh 6 and EWS-Fli inh -7.

Assay outcomes deposited in PubChem BioAssay by several laboratories.
